Records with an inconclusive call do not appear. The source made the active and inactive calls. Rule for the calls, unless noted: active = hit-call score of the fitted dose curve at least 0.9, where 1 is the maximum; inactive = score below 0.9.
Assays:
[1] = molecular target: Bile acid receptor (Homo sapiens) (UniProt Q96RI1); test: ATG_FXR_TRANS: Attagene TRANS-FACTORIAL HepG2 Assay for Farnesoid X Receptor (FXR) (AID 2282979; active = hit-call score of the fitted dose curve at least 0.9, where 1 is the maximum;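 note: hits raise reporter mRNA above DMSO so AC50 marks FXR activation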); conditions: HepG2 Attagene TRANS FXR-GAL4 reporter transcription
Procedure, shortened: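 Reporter transcripts from transfected HepG2 cells were measured 24 h after dosing, using RT-PCR with capillary electrophoresis of 6-FAM-labelled fragments. The read-out reflects activity of exogenous FXR-Gal4 chimera on GAL4-UAS units, with induction relative to DMSO.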

[2] = ATG_M_06_TRANS: Attagene TRANS-FACTORIAL HepG2 Assay for M06 Transcription Factor (Internal Marker) (AID 2282983; active = hit-call score of the fitted dose curve at least 0.9, where 1 is the maximum); conditions: HepG2 Attagene TRANS M06 internal marker reporter
Procedure, shortened: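 Background-control reporter readout: after 24 h chemical exposure of transiently transfected HepG2 (GAL4-UAS reporter units), mRNA quantified by RT-PCR with fluorescent labeling and capillary electrophoresis. Gain-of-signal fitting against DMSO baseline.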

[3] = molecular target: Nuclear receptor subfamily 4 group A member 2 (Homo sapiens) (UniProt P43354); test: ATG_NURR1_TRANS: Attagene TRANS-FACTORIAL HepG2 Assay for human Nuclear Receptor Related Protein 1 (NURR1) (AID 2282985; active = hit-call score of the fitted dose curve at least 0.9, where 1 is the maximum); conditions: HepG2 Attagene TRANS reporter, mRNA readout
Procedure, shortened: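 Endpoint: reporter mRNA increase relative to DMSO. HepG2 cells transfected with reporter units, treated 24 h; RNA processed by RT-PCR, labelling, HpaI digestion and capillary electrophoresis.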

[4] = molecular target: Transcriptional activator Myb (Homo sapiens) (UniProt P10242); test: ATG_Myb_CIS: Attagene CIS-FACTORIAL HepG2 Assay for human Myeloblastosis (Myb) Proto-Oncogene Transcription Factor (AID 2282986); conditions: HepG2 Attagene CIS-FACTORIAL Myb reporter transcription; actives raise or lower the signal
Procedure, shortened: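 After 24 h of compound dosing, total RNA from transfected HepG2 cells is reverse-transcribed and the reporter sequences amplified, labeled and separated by capillary electrophoresis. Values come from bidirectional fitting against DMSO.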

[5] = molecular target: Nuclear respiratory factor 1 (Homo sapiens) (UniProt Q16656); test: ATG_NRF1_CIS: Attagene CIS-FACTORIAL HepG2 Assay for human Nuclear Respiratory Factor 1 (NRF1) Orphan Gene (AID 2282987); conditions: HepG2 NRF1 cis-element reporter, Attagene multiplex; actives raise or lower the signal
Procedure, shortened: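 Measured: fluorescent reporter-specific RT-PCR products from transfected HepG2 cells, separated by capillary electrophoresis. Exposure lasted 24 h. Analysis used bidirectional curve fitting with DMSO as negative control.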

[6] = ATG_NFI_CIS: Attagene CIS-FACTORIAL HepG2 Assay for human Nuclear Factor I (NFI) (AID 2282989); conditions: HepG2 cis-regulatory reporter, NFI response element transcription; actives raise or lower the signal
Procedure, shortened: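 HepG2 cells transiently transfected with cis-element-driven multiplexed reporter transcription units, dosed for 24 h. Reporter mRNA quantified by RT-PCR, fluorescent labelling, HpaI digestion and capillary electrophoresis; bidirectional fit versus DMSO baseline.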

[7] = molecular target: Myc proto-oncogene protein (Homo sapiens) (UniProt P01106); test: ATG_Myc_CIS: Attagene CIS-FACTORIAL HepG2 Assay for human Myelocytomatosis (Myc) Proto-Oncogene Transcription Factor (AID 2282990); conditions: HepG2, Attagene cis-reporter transcription factor activity; actives raise or lower the signal
Procedure, shortened: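 Fluorescence intensity of reporter-specific cDNA fragments, separated by capillary electrophoresis, gives the signal. Transfected HepG2 cells carrying cis-promoter reporter constructs are incubated with compound for 24 h; DMSO serves as baseline.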

[8] = ATG_NRF2_ARE_CIS: Attagene CIS-FACTORIAL HepG2 Assay for human Nuclear Factor Erythroid 2 Related Factor 2 (NFR2) response to Antioxidant Response Elements (ARE) (AID 2282992); conditions: HepG2 Attagene ARE/NRF2 reporter, transcription factor activity; actives raise or lower the signal
Procedure, shortened: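 Readout: reporter mRNA quantified by RT-PCR plus FAM-labelled primer extension, HpaI digestion and capillary electrophoresis, 24 h after dosing transfected HepG2 cells. Gain or loss of signal is fitted bidirectionally against DMSO baseline.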

[9] = ATG_Oct_MLP_CIS: Attagene CIS-FACTORIAL HepG2 Assay for human Octamer-Binding Transcription Factor (Oct) (AID 2282993); conditions: HepG2 Attagene cis-factorial Oct reporter, mRNA; actives raise or lower the signal
Procedure, shortened: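 HepG2 cells transiently transfected with cis-promoter-driven multiplexed reporter transcription units, dosed for 24 h. Reporter mRNA quantified by RT-PCR, fluorescent labelling, HpaI digestion and capillary electrophoresis; bidirectional fits versus DMSO baseline.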

[10] = ATG_M_32_TRANS: Attagene TRANS-FACTORIAL HepG2 Assay for M32 Transcription Factor (Internal Marker) (AID 2282984; active = hit-call score of the fitted dose curve at least 0.9, where 1 is the maximum;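 note: transcript level of a background control reporter unit measured by RT-PCR and capillary electrophoresis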); conditions: HepG2 Attagene TRANS M32 internal marker reporter
Procedure, shortened: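 Internal-marker readout from a multiplexed transcription reporter panel. HepG2 cells were transfected with GAL4-UAS reporter units, treated 24 hours, and reporter transcript levels determined by fluorescence after RT-PCR and capillary separation.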

[11] = ATG_NF_kB_CIS: Attagene CIS-FACTORIAL HepG2 Assay for human Nuclear Factor Kappa B (NF-kB) (AID 2282991); conditions: HepG2 Attagene cis-factorial NF-kB reporter mRNA; actives raise or lower the signal
Procedure, shortened: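 Fluorescence of labelled RT-PCR products separated by capillary electrophoresis gives reporter mRNA levels from transfected HepG2 cells exposed 24 h; values are fitted in both directions relative to DMSO.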

[12] = molecular target: Cellular tumor antigen p53 (Homo sapiens) (UniProt P04637); test: ATG_p53_CIS: Attagene CIS-FACTORIAL HepG2 Assay for human p53 Transcription Factor (AID 2282994); conditions: HepG2 p53 cis-element reporter, Attagene mRNA; actives raise or lower the signal
Procedure, shortened: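 Read-out: reporter mRNA by RT-PCR plus capillary electrophoresis with fluorescence detection. Human HepG2 liver cells carried transfected multi-reporter cis-element constructs, dosed 24 h. Gain or loss of signal fitted bidirectionally against DMSO control.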

[13] = molecular target: Oxysterols receptor LXR-alpha (Homo sapiens) (UniProt Q13133); test: ATG_LXRa_TRANS: Attagene TRANS-FACTORIAL HepG2 Assay for human Liver X Receptor alpha (LXRa) (AID 2282980; active = hit-call score of the fitted dose curve at least 0.9, where 1 is the maximum); conditions: HepG2 Attagene TRANS reporter, LXRa transactivation
Procedure, shortened: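 Chemical-induced reporter mRNA measured by RT-PCR with fluorescent labelling and capillary electrophoresis after 24 h dosing of transiently transfected HepG2 cells expressing exogenous NR-Gal4 chimeras; increases scored against DMSO baseline.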

[14] = molecular target: Oxysterols receptor LXR-beta (Homo sapiens) (UniProt P55055); test: ATG_LXRb_TRANS: Attagene TRANS-FACTORIAL HepG2 Assay for human Liver X Receptor beta (LXRb) (AID 2282981; active = hit-call score of the fitted dose curve at least 0.9, where 1 is the maximum); conditions: HepG2 Attagene TRANS GAL4-LXRb reporter, mRNA
Procedure, shortened: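 Multiplexed reporter assay, HepG2, 24 h dosing. Fluorescence of labelled RT-PCR products after capillary electrophoresis gives transcript level; positive fitting direction relative to DMSO.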

[15] = molecular target: Hepatocyte nuclear factor 4-alpha (Homo sapiens) (UniProt P41235); test: ATG_HNF4a_TRANS: Attagene TRANS-FACTORIAL HepG2 Assay for human Hepatocyte Nuclear Factor 4 alpha (HNF4a) (AID 2282982; active = hit-call score of the fitted dose curve at least 0.9, where 1 is the maximum); conditions: HepG2 HNF4a transactivation reporter, mRNA readout
Procedure, shortened: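 Endpoint reflects transcriptional activation of a GAL4-UAS reporter by an HNF4a-GAL4 chimera in transfected HepG2 cells, 24 h post-dosing. Fluorescence from RT-PCR products separated by capillary electrophoresis; DMSO baseline.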

Measured: AC50

Sequence of Transcriptional activator Myb (Homo sapiens) (P10242 whole entry, looked up): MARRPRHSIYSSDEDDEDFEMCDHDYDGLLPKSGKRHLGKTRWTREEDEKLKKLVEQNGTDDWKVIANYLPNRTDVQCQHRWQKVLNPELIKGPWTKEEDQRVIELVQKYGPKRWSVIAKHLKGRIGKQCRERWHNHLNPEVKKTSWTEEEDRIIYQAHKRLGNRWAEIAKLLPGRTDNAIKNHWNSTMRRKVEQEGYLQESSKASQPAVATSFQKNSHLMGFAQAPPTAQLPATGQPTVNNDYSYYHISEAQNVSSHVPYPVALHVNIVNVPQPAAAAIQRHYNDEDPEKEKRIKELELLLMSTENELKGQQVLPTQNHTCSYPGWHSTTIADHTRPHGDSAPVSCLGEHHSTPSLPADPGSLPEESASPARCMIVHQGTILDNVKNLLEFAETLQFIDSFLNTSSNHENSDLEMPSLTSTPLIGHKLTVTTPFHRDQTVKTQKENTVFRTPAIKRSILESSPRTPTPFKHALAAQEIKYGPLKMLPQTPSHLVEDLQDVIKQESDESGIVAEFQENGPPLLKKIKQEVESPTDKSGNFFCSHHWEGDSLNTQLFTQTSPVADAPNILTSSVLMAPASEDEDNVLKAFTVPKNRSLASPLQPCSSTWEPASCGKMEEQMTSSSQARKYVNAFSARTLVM
Sequence of Oxysterols receptor LXR-beta (Homo sapiens) (P55055 whole entry, looked up, the tested form may be a part): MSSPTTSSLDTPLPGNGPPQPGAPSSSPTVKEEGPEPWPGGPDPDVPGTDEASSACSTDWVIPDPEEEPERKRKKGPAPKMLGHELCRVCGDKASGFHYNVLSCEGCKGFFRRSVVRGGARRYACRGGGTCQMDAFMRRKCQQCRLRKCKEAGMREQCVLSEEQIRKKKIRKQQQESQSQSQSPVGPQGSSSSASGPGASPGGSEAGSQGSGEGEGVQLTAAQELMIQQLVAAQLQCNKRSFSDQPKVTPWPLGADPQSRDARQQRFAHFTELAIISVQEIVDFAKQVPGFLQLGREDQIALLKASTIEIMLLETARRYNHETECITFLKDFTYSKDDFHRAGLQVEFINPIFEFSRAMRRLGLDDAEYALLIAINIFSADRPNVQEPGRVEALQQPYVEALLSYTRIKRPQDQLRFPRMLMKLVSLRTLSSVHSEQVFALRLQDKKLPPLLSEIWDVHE
Sequence of Bile acid receptor (Homo sapiens) (Q96RI1 whole entry, looked up, the tested form may be a part): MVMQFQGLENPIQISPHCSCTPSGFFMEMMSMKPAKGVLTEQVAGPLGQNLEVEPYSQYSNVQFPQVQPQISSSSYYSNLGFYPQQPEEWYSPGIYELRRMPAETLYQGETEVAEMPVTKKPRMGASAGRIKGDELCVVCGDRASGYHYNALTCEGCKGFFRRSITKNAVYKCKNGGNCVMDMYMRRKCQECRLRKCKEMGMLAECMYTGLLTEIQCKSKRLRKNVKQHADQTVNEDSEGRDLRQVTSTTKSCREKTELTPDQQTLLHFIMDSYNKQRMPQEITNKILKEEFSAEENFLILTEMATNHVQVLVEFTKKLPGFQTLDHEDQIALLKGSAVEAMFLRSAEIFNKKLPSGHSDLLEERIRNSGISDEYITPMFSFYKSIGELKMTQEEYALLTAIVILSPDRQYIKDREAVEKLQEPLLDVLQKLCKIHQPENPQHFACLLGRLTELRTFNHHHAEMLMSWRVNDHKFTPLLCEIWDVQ
Sequence of Myc proto-oncogene protein (Homo sapiens) (P01106 whole entry, looked up, the tested form may be a part): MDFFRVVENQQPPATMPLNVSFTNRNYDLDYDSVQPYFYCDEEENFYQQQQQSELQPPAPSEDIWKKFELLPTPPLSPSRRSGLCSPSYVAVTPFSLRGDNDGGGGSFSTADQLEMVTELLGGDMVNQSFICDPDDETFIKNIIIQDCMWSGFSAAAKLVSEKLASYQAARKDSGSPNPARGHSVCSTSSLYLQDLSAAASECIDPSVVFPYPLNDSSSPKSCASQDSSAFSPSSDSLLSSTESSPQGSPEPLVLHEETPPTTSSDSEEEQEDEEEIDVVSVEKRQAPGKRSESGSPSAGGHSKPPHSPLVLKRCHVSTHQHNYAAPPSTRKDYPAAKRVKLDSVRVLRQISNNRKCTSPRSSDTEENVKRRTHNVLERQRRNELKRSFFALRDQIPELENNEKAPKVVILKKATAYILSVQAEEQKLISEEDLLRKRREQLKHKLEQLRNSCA
Sequence of Oxysterols receptor LXR-alpha (Homo sapiens) (Q13133 whole entry, looked up, the tested form may be a part): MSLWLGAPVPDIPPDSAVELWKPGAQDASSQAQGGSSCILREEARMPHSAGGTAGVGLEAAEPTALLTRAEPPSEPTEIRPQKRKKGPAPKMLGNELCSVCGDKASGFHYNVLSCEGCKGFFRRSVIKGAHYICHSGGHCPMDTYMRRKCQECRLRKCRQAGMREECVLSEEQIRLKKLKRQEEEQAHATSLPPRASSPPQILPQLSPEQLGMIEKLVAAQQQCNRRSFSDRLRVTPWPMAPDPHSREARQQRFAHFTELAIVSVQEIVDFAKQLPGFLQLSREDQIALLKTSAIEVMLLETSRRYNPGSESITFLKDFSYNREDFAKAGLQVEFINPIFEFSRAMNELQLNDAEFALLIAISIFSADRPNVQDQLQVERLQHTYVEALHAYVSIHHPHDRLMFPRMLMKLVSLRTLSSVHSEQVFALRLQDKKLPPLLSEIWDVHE
Sequence of Nuclear receptor subfamily 4 group A member 2 (Homo sapiens) (P43354 whole entry, looked up): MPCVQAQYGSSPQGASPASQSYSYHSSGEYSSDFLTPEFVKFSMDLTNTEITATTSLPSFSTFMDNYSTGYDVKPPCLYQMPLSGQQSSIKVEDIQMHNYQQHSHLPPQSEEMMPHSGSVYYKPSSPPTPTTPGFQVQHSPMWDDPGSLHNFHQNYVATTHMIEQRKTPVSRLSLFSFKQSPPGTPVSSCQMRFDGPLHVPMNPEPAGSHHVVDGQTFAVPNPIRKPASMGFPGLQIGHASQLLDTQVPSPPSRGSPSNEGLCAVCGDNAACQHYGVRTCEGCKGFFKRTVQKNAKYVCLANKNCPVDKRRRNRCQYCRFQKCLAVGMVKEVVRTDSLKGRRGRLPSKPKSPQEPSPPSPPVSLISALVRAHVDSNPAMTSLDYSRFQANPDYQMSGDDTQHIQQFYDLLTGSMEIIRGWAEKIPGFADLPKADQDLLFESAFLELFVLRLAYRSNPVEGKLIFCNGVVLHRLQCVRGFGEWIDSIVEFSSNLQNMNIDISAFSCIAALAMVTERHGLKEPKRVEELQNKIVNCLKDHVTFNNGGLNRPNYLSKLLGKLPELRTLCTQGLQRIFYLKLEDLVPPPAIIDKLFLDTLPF
Sequence of Cellular tumor antigen p53 (Homo sapiens) (P04637 whole entry, looked up): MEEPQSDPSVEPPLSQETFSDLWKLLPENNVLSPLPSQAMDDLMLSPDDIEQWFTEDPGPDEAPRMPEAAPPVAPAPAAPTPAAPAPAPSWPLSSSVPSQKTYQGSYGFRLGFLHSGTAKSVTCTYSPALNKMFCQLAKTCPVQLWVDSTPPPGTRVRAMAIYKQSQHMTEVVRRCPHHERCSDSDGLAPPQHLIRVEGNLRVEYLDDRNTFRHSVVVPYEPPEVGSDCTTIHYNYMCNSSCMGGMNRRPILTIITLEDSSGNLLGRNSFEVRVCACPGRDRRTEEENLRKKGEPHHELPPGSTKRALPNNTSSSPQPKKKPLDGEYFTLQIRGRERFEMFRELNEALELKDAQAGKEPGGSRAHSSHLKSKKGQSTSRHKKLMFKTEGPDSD
Sequence of Nuclear respiratory factor 1 (Homo sapiens) (Q16656 whole entry, looked up): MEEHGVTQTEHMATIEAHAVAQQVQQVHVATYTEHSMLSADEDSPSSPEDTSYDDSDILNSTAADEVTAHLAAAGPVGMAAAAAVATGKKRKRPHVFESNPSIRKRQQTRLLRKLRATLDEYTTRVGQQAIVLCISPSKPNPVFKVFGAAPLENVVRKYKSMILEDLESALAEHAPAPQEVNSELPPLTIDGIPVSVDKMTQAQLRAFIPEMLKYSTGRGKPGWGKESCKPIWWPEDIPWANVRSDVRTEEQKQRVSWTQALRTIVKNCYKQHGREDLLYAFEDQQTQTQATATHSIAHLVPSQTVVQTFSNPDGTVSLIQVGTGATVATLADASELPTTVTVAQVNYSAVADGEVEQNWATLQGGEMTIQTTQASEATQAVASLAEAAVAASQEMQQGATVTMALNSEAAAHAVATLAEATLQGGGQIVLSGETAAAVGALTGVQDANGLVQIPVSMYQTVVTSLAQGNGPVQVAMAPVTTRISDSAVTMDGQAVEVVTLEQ
Sequence of Hepatocyte nuclear factor 4-alpha (Homo sapiens) (P41235 whole entry, looked up, the tested form may be a part): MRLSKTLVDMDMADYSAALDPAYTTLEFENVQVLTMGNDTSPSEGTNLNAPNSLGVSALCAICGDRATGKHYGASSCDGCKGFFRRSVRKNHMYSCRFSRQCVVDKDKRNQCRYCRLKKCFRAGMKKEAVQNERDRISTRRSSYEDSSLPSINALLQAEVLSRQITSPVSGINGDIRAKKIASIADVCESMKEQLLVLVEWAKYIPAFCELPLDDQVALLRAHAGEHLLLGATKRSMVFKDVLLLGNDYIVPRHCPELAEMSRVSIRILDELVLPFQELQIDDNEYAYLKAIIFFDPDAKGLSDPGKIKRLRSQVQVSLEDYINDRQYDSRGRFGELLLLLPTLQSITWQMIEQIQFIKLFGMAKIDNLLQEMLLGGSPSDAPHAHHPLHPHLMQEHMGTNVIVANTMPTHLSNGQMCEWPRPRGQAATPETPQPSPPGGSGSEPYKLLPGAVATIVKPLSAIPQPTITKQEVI

COC(=O)c1ccccc1OC
inactive: [1] | [2] | [3] | [4] | [5] | [6] | [7] | [8] | [9]

O=C(/C=C/C=C/c1ccc2c(c1)OCO2)N1CCCCC1
active: [8] 47.4 µM
inactive: [1] | [2] | [10] | [3] | [4] | [6] | [7] | [11] | [9] | [12]

COC(=O)c1sccc1S(N)(=O)=O
inactive: [1] | [2] | [10] | [3] | [4] | [5] | [6] | [7] | [11] | [12]

CCCCCCCCCCCCCCCC[n+]1ccccc1
inactive: [13] | [14] | [2] | [10] | [4] | [6] | [8] | [9]
active: [15] 19.8 µM | [5] 14.7 µM | [7] 20 µM | [12] 20.4 µM

N[C@H]1C(O)O[C@H](CO)[C@H](O)[C@@H]1O (stereo partly drawn)
inactive: [13] | [14] | [2] | [4] | [5] | [6] | [7] | [8] | [9] | [12]

C1=CCCC1
inactive: [1] | [2] | [10] | [4] | [5] | [6] | [7] | [11] | [8] | [9] | [12]

C1=Cc2ccccc2C1
active: [8] 19.8 µM
inactive: [13] | [14] | [15] | [2] | [4] | [6] | [7] | [9] | [12]

COC(=O)c1ccc2cc(C(=O)OC)ccc2c1
inactive: [13] | [14] | [2] | [10] | [3] | [4] | [5] | [6] | [7] | [11] | [8] | [9] | [12]

Cc1cc(C)c(C)c(O)c1
inactive: [13] | [14] | [2] | [10] | [3] | [4] | [5] | [6] | [7] | [11] | [12]

CCN(CCO)c1cccc(C)c1
inactive: [1] | [10] | [3] | [4] | [5] | [6] | [7] | [11] | [8] | [9] | [12]

CCc1c(C(=O)O)c(=O)cnn1-c1ccc(Cl)cc1
inactive: [1] | [10] | [3] | [4] | [6] | [7] | [11] | [8] | [9] | [12]

— PubChem BioAssay (EPA / NIEHS)
